Test results from PubChem BioAssay (EPA / NIEHS).
Calls of active or inactive are those of the source. How the source made its calls: active means hit-call score of the fitted dose curve at least 0.9, where 1 is the maximum; inactive means score below 0.9.

What follows are compounds tested on succinate dehydrogenase complex iron sulfur subunit B (SDHB), SDHB (gene 6390) (assay: LTEA_HepaRG_SDHB: Life Technologies and Expression Analysis (LTEA) Assay for succinate dehydrogenase complex iron sulfur subunit B (SDHB) using HepaRG (AID 2283528)). Details: mRNA level, 48 h; actives raise or lower the signal.
Procedure, shortened: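 HepaRG, 48 h exposure, 8-pt half-log series from 100 uM in 0.5% DMSO, duplicates. Readout: SDHB mRNA by Fluidigm qRT-PCR vs housekeeping genes; bidirectional fit relative to DMSO.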

**Q.** How did the outcome turn out when `c1cc2ccc3cccc4ccc(c1)c2c34` was run?
**A.** Its outcome is “inactive”.

**Q.** `CCSC(=O)N(CC)C1CCCCC1` was tested. Which outcome did it give?
**A.** Its outcome is “inactive”.

**Q.** `COS(=O)(=O)OC` was tested. Which outcome did it give?
**A.** The outcome was “inactive”.

**Q.** Which outcome does the source give for `CCCCCCCCCc1ccc(O)cc1` here?
**A.** The outcome was “inactive”.

**Q.** Which outcome does the source give for `CCCCCCCCOC(=O)c1ccccc1C(=O)OCCCCCCCC` here?
**A.** Its outcome is “inactive”.

**Q.** `O=C(O)C(F)(F)C(F)(F)C(F)(F)C(F)(F)C(F)(F)F` was tested. Which outcome did it give?
**A.** Its outcome is “inactive”.

**Q.** How did the outcome turn out when `O=S(=O)(O)C(F)(F)C(F)(F)C(F)(F)C(F)(F)F` was run?
**A.** The outcome was “inactive”.

**Q.** With `CN(C)c1nc(=O)n(C2CCCCC2)c(=O)n1C` as the compound, how does the outcome read?
**A.** Its outcome is “inactive”.

**Q.** How did the outcome turn out when `Cc1cccc([N+](=O)[O-])c1` was run?
**A.** The outcome was “inactive”.

**Q.** For `Cc1ccc(O)c(C)c1`, which outcome is on record?
**A.** Its outcome is “inactive”.

**Q.** `O=S(=O)(O)C(F)(F)C(F)(F)C(F)(F)C(F)(F)C(F)(F)C(F)(F)F` was tested. Which AC50 did it give?
**A.** The AC50 was 8.54 µM (active).

**Q.** How did the outcome turn out when `Cc1cc(-c2ccc(N)c(C)c2)ccc1N` was run?
**A.** The outcome was “inactive”.

**Q.** Which outcome does the source give for `c1ccc(-c2ccccc2)cc1` here?
**A.** The outcome was “inactive”.

**Q.** How did the outcome turn out when `C1CC2OC2CC1C1CO1` (stereo not given) was run?
**A.** Its outcome is “inactive”.

**Q.** Which AC50 does the source give for `CCC(C)c1cc([N+](=O)[O-])cc([N+](=O)[O-])c1O` (stereo not given) here?
**A.** The AC50 was 0.656 µM (active).
